Screens: PubChem BioAssay, several laboratories
Sampled rows, rich in hits. Any-hit rate of the full collection: about 2.6%.
TLR4 MyD88 comp – inhibitors of human TLR4-MyD88 binding; O00206+Q99836; HeLa CL3-4 TLR4/MyD88 BLA complementation, FRET ratio; inhibition, % at 8.4 µM; 0.18% of 200,000 active; AID 861; in the data active means inhibition above about 25%;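 further: 0% = vehicle and 100% = reference inhibitor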
NOD2-RIPK2 inh – inhibitors of human NOD2-RIPK2 interaction. inhibition, % at 4.98 µM. CHO BLA complementation NOD2-RIPK2, CCF4 ratio. O43353. AID 624267. 0.38% of 360,000 active; in the data active means inhibition above about 21%;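 further: 0% = vehicle only and 100% = reference blocker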
ABHD5 PLIN5 PPI – ABHD5-PLIN5 protein interaction inhibition | Split G. princeps luciferase complementation, luminescence, 4 h | inhibition, % at 4 µM | 0.78% of 360,000 active | AID 602281;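 active means inhibition above the mean inhibition across every tested compound plus 3 SD, cut at about 22% in these data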;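 further: 0% = DMSO only wells and the 100% control is not disclosed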
TLR9-MyD88 block – TLR9-MyD88 interaction inhibition; Q9NR96+Q99836; CHO BLA complementation TLR9-MyD88, CCF4 FRET ratio; inhibition, % at 4.98 µM; 0.21% of 340,000 active;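 active means inhibition above the mean over all tested compounds plus 3 SD, cut at about 21% in these data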;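 further: 0% = DMSO only wells and 100% = clavulanate BLA inhibitor control wells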
Target sequence (Q99836 whole entry, looked up): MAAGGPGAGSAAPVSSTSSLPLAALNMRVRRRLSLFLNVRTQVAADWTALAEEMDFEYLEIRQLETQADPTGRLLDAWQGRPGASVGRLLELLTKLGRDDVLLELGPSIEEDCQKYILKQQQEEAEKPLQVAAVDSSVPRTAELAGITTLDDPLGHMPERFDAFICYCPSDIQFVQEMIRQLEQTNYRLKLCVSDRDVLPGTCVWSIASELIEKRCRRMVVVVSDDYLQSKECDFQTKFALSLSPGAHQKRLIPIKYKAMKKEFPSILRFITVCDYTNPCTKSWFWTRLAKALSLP
Target sequence (Q9NR96 whole entry, looked up): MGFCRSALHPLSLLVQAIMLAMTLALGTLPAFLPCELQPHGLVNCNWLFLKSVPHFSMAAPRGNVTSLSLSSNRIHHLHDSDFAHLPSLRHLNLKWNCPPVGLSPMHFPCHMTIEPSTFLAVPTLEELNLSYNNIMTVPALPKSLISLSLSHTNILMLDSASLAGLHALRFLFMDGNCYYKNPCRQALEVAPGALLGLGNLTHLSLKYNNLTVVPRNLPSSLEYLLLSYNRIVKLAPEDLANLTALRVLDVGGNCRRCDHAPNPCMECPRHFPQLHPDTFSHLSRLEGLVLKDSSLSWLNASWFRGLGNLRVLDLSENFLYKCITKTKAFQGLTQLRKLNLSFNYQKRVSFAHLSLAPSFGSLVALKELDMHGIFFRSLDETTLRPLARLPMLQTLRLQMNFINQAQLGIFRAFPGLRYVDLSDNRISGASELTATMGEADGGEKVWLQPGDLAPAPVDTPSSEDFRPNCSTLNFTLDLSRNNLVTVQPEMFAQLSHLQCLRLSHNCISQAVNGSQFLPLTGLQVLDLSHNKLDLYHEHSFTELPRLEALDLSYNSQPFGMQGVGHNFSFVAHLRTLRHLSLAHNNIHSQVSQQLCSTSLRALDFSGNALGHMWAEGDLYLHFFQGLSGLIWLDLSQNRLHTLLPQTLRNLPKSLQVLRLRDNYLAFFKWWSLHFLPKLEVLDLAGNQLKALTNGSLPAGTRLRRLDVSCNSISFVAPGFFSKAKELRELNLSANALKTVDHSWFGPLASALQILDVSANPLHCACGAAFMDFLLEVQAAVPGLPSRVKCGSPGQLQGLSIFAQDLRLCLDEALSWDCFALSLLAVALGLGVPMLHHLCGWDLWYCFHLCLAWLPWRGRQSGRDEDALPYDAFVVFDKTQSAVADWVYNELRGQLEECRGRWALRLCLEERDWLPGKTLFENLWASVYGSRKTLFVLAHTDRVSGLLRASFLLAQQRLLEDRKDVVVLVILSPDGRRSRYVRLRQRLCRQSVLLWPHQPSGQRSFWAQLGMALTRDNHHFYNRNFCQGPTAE
Granule exo inh – blocks lytic granule exocytosis. TALL-104 LAMP-1 surface exposure, flow cytometry; cells stimulated with thapsigargin and PMA. inhibition, % at 10 µM. 0.66% of 360,000 active. AID 651702;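 active means inhibition above about 55%, limit read from the data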
PRMT1 FP inh – blocks human protein arginine methyltransferase 1; Q99873; recombinant PRMT1, activity-based probe fluorescence polarization; inhibition, % at 2.79 µM; 1.3% of 370,000 active; AID 652257;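 active means inhibition above about 21% made by adding two undisclosed values, limit read from the data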
PRMT1 inh conf – PRMT1 (human) inhibition, FP confirmation | shares compounds with PRMT1 FP inh | recombinant His-PRMT1, activity-based probe fluorescence polarization | inhibition, % at 2.79 µM | 42% of 3,300 active;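 active means mean inhibition across replicates above the hit cutoff derived for the earlier primary screen, cut at about 22% in these data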
An asterisk follows results filed as active; . = no result given.

SMILES | TLR4 MyD88 comp | NOD2-RIPK2 inh | ABHD5 PLIN5 PPI | TLR9-MyD88 block | Granule exo inh | PRMT1 FP inh | PRMT1 inh conf
CCOc1nc(Nc2ccc([N+](=O)[O-])cc2)nc(NC(C)(C)C)n1 | -4 | 2 | -5 | -4 | -3 | 2 | .
CC(=O)Nc1ccc(S(=O)(=O)NNc2ccc([N+](=O)[O-])cc2)cc1 | . | -4 | -5 | -2 | -2 | 32* | 14
COC(=O)[C@]12C[C@H](CC(=O)NCCCCc3ccccc3)C(=O)N(Cc3ccccc3)C1=C[C@H](C1CCCC1)O[C@@H]2C | . | . | . | . | . | 3 | .
N#Cc1ccc(C(=O)N2CCC3CC2c2cc(N4CCCCC4)ccc23)cc1 (stereo not given) | . | -3 | -9 | -5 | -2 | 2 | .
CC(C)c1[nH]nc2c1C(c1ccccc1)N(Cc1ccccc1)C2=O (stereo not given) | . | . | . | . | . | -2 | .
Cc1cc2nc(C(C)(C)C)c(Cc3ccccc3C(F)(F)F)n2c(C)c1Br | . | -12 | -7 | . | -4 | -2 | .
CN(C)c1ccc(C(C(=O)NCC2CCCO2)N(C(=O)c2snc(C(N)=O)c2N)c2ccccc2)cc1 (stereo not given) | . | -1 | 2 | -1 | 18 | -9 | .
Nc1[nH]c(C(=O)c2ccccc2)c(-c2ccccc2C(F)(F)F)c1C(=O)c1c[nH]c2ccccc12 | . | . | . | . | . | -6 | .
O=C(O)c1ccccc1C1=Nc2ccc(O)cc2Oc2cc(O)ccc21 | -5 | 2 | 2 | -9 | -2 | 47* | 65*
CCOC(=O)C1CCCN(C2CC(=O)N(c3ccccc3)C2=O)C1 (stereo not given) | 2 | -9 | 5 | -7 | -3 | 57* | 0
O=C(Nc1ccncc1)C1COc2ccccc2O1 (stereo not given) | -6 | 3 | -7 | 2 | -4 | 0 | .
O=C1CC(N2CCC(c3nc4ccccc4o3)CC2)C(=O)N1Cc1cccs1 (stereo not given) | -17 | 2 | 4 | 5 | -2 | 47* | 2
CCCCCC(=O)N(O)C1CC(=O)N(c2ccccc2)C1=O (stereo not given) | 16 | 0 | 10 | 8 | 42 | 84* | 85*
Cc1cccc(C)c1NC(=O)CSCC(=O)c1ccc(O)c(O)c1 | -5 | 3 | -31 | -1 | 0 | 39* | 62*
COCc1cc(N2CCN(C(=O)OC(C)(C)C)C[C@H]2C)ccc1N1CC[C@@H](O)C1 | . | . | . | . | . | 66* | 9
O=[N+]([O-])c1ccc2c(c1)/C(=N\O)c1ccccc1-2 | . | 1 | -6 | 4 | 14 | -1 | .
CCCOc1ccc(N2C(=O)CC(NCCNc3ccc(S(=O)(=O)CC)cc3)C2=O)cc1 (stereo not given) | -9 | -8 | 4 | 0 | 0 | 7 | .
COc1ccc(C/C(N)=N/OC(=O)c2cccc([N+](=O)[O-])c2)cc1 | -9 | -17 | 6 | -9 | 1 | 45* | 4
COc1ccccc1S(=O)(=O)c1ccccc1[N+](=O)[O-] | 8 | -9 | -2 | -3 | -4 | 0 | .
O=C(CSc1nccn(-c2ccc(F)c(Cl)c2)c1=O)NC1CCCC1 | . | 5 | -8 | -2 | 0 | 32* | 39*
COCc1[nH]nc2c1C(c1cccc(C(F)(F)F)c1)NC2=O (stereo not given) | . | . | . | . | . | 4 | .
CCC(=O)N1CCN(c2ccccc2NC(=O)COc2cc(C)ccc2C(C)C)CC1 | 0 | 3 | 1 | -15 | 1 | 112* | -4
CC1=C(C(=O)OCc2ccccc2)C(c2ccccc2Br)NC(=O)N1 (stereo not given) | . | -9 | 0 | 3 | -10 | -1 | .
O=C(Nc1cc(Cl)c(Cl)cc1Cl)c1cccnc1 | . | 4 | 0 | 12 | -2 | -3 | .
COCCn1c(C)cc(C(=O)CSc2ccc3ccccc3n2)c1C | 1 | 7 | 1 | 10 | -2 | 35* | -3
SMILES | TLR4 MyD88 comp | NOD2-RIPK2 inh | ABHD5 PLIN5 PPI | TLR9-MyD88 block | Granule exo inh | PRMT1 FP inh | PRMT1 inh conf
COc1ccc(NC(=O)Nc2ccc(OCc3ccccc3)cc2)cn1 | . | -2 | -11 | -8 | 6 | 26* | 12
CC(=O)Nc1cccc(Oc2nc(NC(C)C)nc3cc(-c4ccccc4)sc23)c1 | . | -4 | 9 | . | 22 | 0 | .
CC(=O)c1c(C)[nH]c(C(=O)CN2CCN(S(=O)(=O)c3ccccc3[N+](=O)[O-])CC2)c1C | . | -6 | -1 | -13 | -1 | 2 | .
Cc1ccnc(NC(=O)C2CCN(S(=O)(=O)c3cccc(C(F)(F)F)c3)CC2)c1 | . | -5 | -2 | -8 | 14 | 0 | .
COc1ccc(CC(=O)Nc2ncc([N+](=O)[O-])s2)cc1OC | -12 | -2 | -5 | -9 | -2 | 47* | 21
CCOC(=O)CC(=O)CSc1nccc(-c2cccnc2)n1 | . | -4 | -4 | -1 | 2 | 38* | 8
COc1ccc(NC(=O)c2sc3nc(N4CCOCC4)c4c(c3c2N)CCCC4)cc1 | . | 0 | 6 | 5 | -8 | . | .
COc1ccc(NC(=O)c2cccc([N+](=O)[O-])c2)cc1 | -7 | 0 | -1 | 3 | -3 | -2 | .
O=C(NC(=S)NC(=O)c1ccccc1F)c1ccccc1F | -18 | -6 | -8 | -6 | 5 | 28* | 2
N#CCSc1nc2ccccc2c(=O)n1CCCC(=O)NCc1ccco1 | 11 | 3 | 10 | -4 | -1 | -2 | .
CCCCCC(=O)Nc1cc(S(=O)(=O)O)cc2cc(S(=O)(=O)O)cc(O)c12 | . | -3 | -1 | -7 | -1 | 45* | 57*
CCN=C(NCC)SC1CC(=O)N(CCc2ccccc2)C1=O (stereo not given) | . | 0 | 2 | . | -3 | 35* | -1
CN(C)S(=O)(=O)c1cccc(NC(=S)N/N=C/c2ccc(O)c(O)c2O)c1 | . | -7 | -13 | 5 | 8 | 36* | 84*
Cc1ccc(C)c(Cn2c(=O)n(CCCC(=O)NCc3ccco3)c(=O)c3ccccc32)c1 | -7 | -3 | 2 | 3 | -6 | 102* | -2
O=C1/C(=C/c2ccco2)SC(=S)N1CC1CCCO1 (stereo not given) | . | 2 | -6 | . | -8 | 35* | 6
S=c1[nH]nc(-c2n[nH]c3c2CCC3)n1N=Cc1c2ccccc2cc2ccccc12 | . | . | . | . | . | 50* | 49*
Cc1cc(C(=O)COc2cccnc2[N+](=O)[O-])c(C)n1Cc1cccs1 | 2 | 3 | -2 | -4 | -2 | 29* | -1
C=CCn1c(SCC(N)=O)nnc1-c1ccc(C)cc1 | . | . | . | . | . | 7 | .
